# Experimental data: PubChem BioAssay (NCATS)
# Inconclusive results are not listed. Where a call stands in place of a potency, no number is given. Active and inactive are the calls of the source. Unless noted, the call rests on the fitted dose curve; in most records, active means well fitted curve in the direction sought with a large enough effect; inconclusive means small, poorly fitted or top-dose-only effect, or another doubt; inactive means no such curve, though single readings can be large; an effect the other way counts as inactive or inconclusive.
# Legend:
# [1] = molecular target: Cytochrome P450 1A2 (Homo sapiens) (UniProt P05177); test: p450-cyp1a2 (AID 410; calls by dose curve)
# Sequence of Cytochrome P450 1A2 (Homo sapiens) (P05177 whole entry, looked up): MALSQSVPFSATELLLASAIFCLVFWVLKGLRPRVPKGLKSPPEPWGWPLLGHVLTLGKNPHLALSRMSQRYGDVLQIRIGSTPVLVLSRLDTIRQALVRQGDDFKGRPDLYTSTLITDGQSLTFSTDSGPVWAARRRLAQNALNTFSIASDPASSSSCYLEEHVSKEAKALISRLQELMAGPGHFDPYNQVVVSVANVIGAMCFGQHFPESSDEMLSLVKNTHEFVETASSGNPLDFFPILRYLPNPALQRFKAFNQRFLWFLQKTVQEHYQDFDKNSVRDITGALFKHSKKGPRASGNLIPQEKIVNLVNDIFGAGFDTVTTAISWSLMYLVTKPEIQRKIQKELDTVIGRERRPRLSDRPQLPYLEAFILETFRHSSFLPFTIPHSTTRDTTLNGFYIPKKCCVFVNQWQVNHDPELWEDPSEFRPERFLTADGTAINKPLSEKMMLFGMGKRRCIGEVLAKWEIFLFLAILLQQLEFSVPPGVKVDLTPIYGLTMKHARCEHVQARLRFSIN
# Procedure, shortened: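 Luminescent readout of luciferin formed from Luciferin-ME by human CYP1A2; data normalized against complete inhibition by 57 uM furafylline. Enzyme 20nM, substrate 100uM at Km, 100mM KPO4 buffer, 60 min reaction at room temperature.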
# [2] = molecular target: Glucocorticoid receptor (Homo sapiens) (UniProt P04150); test: GR-GFP Redistribution (AID 450;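 active means compounds whose dose series gives a full or clear partial fitted curve of increased nuclear translocation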; further: potency means the concentration at half of the fitted maximal effect); details: U2OS GR-GFP nuclear translocation, laser cytometry, 2 h
# Sequence of Glucocorticoid receptor (Homo sapiens) (P04150 whole entry, looked up): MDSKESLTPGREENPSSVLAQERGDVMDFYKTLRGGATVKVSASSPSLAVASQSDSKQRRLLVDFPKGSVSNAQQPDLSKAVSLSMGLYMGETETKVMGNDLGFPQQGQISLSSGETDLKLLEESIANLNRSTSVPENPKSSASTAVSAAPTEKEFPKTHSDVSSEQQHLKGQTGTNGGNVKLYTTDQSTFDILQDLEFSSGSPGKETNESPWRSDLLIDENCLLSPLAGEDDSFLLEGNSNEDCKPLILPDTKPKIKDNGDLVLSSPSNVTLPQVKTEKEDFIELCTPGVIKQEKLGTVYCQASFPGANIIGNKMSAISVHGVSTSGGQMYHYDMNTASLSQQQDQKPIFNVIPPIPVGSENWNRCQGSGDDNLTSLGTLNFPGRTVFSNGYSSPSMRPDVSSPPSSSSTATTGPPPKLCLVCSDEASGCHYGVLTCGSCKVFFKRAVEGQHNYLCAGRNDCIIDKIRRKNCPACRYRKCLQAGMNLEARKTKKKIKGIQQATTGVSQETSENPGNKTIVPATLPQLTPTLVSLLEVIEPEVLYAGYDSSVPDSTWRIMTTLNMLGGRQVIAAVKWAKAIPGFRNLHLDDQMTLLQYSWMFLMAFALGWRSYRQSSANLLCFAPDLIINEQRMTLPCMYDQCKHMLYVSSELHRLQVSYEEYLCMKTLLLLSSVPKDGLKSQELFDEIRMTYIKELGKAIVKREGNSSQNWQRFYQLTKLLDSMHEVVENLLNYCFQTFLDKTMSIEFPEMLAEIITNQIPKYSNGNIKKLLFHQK
# [3] = molecular target: Mitogen-activated protein kinase 10 (Mus musculus) (UniProt Q61831); test: JNK3 AlphaScreen Assay (AID 530; active means well fitted curve in either direction with a large enough effect, not every such curve was filed as active;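 further: kinase came from lysate of stimulated human HepG2 cells; signal reports phosphorylation of biotinylated GST-cJun 1-79 at Ser73 with 10 µM ATP; series mostly up to about 57 µM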)
# Procedure, shortened: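 Compound titrations were preincubated 15 minutes at room temperature with substrate, antibody and pre-activated JNK3-containing HepG2 lysate. Reactions were started with 10 uM ATP and stopped with EDTA-containing bead buffer for AlphaScreen detection.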
# [4] = molecular target: 3',5'-cyclic-AMP phosphodiesterase 4B (Homo sapiens) (UniProt Q07343); test: qHTS Assay for Inhibitors of PDE-IV (AID 607; active means well fitted activation curve with a large enough effect in the main read-out, with a control signal flat, not every such curve was filed as active)
# Sequence of 3',5'-cyclic-AMP phosphodiesterase 4B (Homo sapiens) (Q07343 whole entry, looked up): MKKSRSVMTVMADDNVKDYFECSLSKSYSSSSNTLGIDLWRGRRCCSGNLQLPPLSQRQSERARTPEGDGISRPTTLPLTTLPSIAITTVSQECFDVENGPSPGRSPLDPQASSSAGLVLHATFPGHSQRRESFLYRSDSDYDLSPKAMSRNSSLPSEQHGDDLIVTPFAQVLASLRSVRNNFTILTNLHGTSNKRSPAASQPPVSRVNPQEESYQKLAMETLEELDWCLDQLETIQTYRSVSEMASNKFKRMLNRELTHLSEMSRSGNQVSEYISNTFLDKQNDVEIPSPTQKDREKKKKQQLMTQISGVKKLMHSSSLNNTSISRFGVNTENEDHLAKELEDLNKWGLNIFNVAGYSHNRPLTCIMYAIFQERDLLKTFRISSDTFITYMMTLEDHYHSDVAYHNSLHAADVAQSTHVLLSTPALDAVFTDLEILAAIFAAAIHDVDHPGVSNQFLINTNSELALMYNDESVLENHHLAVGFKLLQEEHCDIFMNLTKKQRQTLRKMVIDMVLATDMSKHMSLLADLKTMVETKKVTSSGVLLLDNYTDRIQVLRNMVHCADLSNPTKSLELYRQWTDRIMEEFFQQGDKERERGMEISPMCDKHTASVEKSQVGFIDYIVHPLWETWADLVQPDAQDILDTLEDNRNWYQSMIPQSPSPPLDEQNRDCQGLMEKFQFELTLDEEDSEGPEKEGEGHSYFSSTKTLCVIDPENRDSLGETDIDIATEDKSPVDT
# Procedure, shortened: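 The readout is membrane depolarisation from a cAMP-sensing CNG channel, detected with a potential dye at ex 535/em 590. Cells were HEK293-derived (endogenous PDE-IV) at 1000 cells/well, titrated up to 22.9 uM final.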
# [5] = molecular target: Cytochrome P450 3A4 (Homo sapiens) (UniProt P08684); test: qHTS Assay for Activators of Cytochrome P450 3A4 (AID 885); further: nearly all actives have a fitted effect of over 65% in size
# Sequence of Cytochrome P450 3A4 (Homo sapiens) (P08684 whole entry, looked up): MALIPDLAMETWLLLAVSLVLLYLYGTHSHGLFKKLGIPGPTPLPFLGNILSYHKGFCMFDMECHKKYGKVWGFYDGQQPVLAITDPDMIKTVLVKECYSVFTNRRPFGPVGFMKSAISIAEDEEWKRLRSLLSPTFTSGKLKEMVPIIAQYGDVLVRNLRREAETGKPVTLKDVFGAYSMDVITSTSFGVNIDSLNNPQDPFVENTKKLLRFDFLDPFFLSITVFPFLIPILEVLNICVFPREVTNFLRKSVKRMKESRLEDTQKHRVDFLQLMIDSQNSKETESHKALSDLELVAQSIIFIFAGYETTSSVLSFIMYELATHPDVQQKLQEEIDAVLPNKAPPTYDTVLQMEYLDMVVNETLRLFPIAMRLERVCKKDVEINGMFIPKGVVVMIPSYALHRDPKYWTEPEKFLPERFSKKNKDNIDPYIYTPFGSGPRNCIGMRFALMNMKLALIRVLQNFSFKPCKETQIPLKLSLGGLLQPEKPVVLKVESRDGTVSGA
# Procedure, shortened: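 Steps: enzyme/substrate mix dispensed; compound added, 10 min RT; NADPH regeneration solution added, 60 min RT; luciferin detection buffer stops reaction; 20 min later luminescence measured.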
# [6] = molecular target: DNA dC->dU-editing enzyme APOBEC-3G (Homo sapiens) (UniProt Q9HC16); test: qHTS for inhibitors of Vif-A3G interactions: Validation (AID 588379)
# Sequence of DNA dC->dU-editing enzyme APOBEC-3G (Homo sapiens) (Q9HC16 whole entry, looked up): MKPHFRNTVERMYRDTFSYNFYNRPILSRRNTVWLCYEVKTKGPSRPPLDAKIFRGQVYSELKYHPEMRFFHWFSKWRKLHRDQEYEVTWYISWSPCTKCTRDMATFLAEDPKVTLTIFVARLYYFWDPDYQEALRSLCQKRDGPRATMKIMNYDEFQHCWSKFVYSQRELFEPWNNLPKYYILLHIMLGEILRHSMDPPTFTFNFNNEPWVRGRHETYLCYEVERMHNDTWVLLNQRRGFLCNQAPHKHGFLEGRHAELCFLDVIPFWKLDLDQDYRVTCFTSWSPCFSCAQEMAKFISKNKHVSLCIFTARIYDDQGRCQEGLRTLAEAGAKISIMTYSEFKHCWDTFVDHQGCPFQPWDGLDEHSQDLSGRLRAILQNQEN
# Procedure, shortened: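 HeLa cells stably expressing Vif and A3G-eYFP, 700 cells/well, incubated overnight at 37 deg C, then exposed to compound overnight at 37 deg C. Inhibition of Vif-mediated degradation read as increased yellow fluorescence (Ex 488/Em 500-530) by laser-scanning cytometry.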
# [7] = test system: Zika virus NS2B-NS3 protease; test: Primary screen GU AMC qHTS for Zika virus inhibitors (AID 1347154); further: nearly all actives have a fitted effect of over 70% in size
# Procedure, shortened: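 Fluorogenic AMC-substrate cleavage by noncovalent NS2B-NS3 protease complex (25 nM, pH 8.0 Tris buffer with Tween 20) followed for 15 minutes at room temperature (~20% conversion). Percent inhibition from ex340/em450 signal change, fitted by 4-parameter Hill equation.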
# [8] = Counterscreen qHTS for small molecule stabilizers of the endoplasmic reticulum resident proteome: GLuc-NoTag assay (AID 1508627);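 further: SH-SY5Y cells given compound then 100 nM thapsigargin to empty ER calcium; series mostly up to about 76 µM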
# Procedure, shortened: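 Luminescence of Gaussia luciferase secreted into the medium (coelenterazine, 0.07x final, unlysed cells) was the read-out. Human SH-SY5Y neuroblastoma cells constitutively secreting untagged GLuc received compound for 19 h, then 100 nM thapsigargin for 4 h.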
# [9] = Confirmatory qHTS for small molecule stabilizers of the endoplasmic reticulum resident proteome: Secreted ER Calcium Modulated Protein (SERCaMP) assay (AID 1508628); further: potency means the concentration at half of the fitted maximal effect; nearly all actives have a fitted effect of over 40% in size
# Procedure, shortened: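 SH-SY5Y cells stably expressing GLuc-SERCaMP, treated 16 h with compound (primary 1.53, 7.67, 38.3 uM; confirmation 11 concentrations, up to 76.6 uM), then 100 nM thapsigargin for 4 h. Secreted Gaussia luciferase in medium read by coelenterazine luminescence.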
# [10] = Cell Viability qHTS for small molecule stabilizers of the endoplasmic reticulum resident proteome (AID 1508629); details: cell viability counter-screen, 100 nM thapsigargin for final 4 h;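 further: human SH-SY5Y neuroblastoma cells carrying the GLuc-SERCaMP reporter; compound exposure about 46 h in total before the viability read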
smiles,measurement,setting,value
CC(C)C[C@H]1C(=O)N2CCC[C@@H]2[C@]2(O)O[C@](NC(=O)[C@@H]3C=C4c5cccc6[nH]c(Br)c(c56)C[C@H]4N(C)C3)(C(C)C)C(=O)N12,Potency,[1],inactive
same,Potency,[2],> 46 µM (inactive)
same,Potency,[3],inactive
same,Potency,[4],inactive
same,Potency,[5],inactive
same,Potency,[6],inactive
same,Potency,[7],inactive
same,Potency,[8],inactive
same,Potency,[9],10 µM (active)
same,max response,[10],-14.6% (inactive)
